Reference: the supplement of paper PMC11732987, “Enantioselective OTUD7B fragment discovery through chemoproteomics screening and high-throughput optimisation” (Communications Chemistry, 2025)

How the values were obtained:
Assay in all cases: log2 ratio of Biotin-Ahx-Ub-VS probe labelling (fragment/DMSO); higher = less target engagement (more negative = stronger competition), active = hit call of the paper (q ≤ 0.05, log2 ratio ≤ -1)
Settings in all cases: compound concentration: 200 uM; treatment time: 3 h
USP19 = target: T1, USP19 (UniProt O94966)
T1 sequence (whole entry): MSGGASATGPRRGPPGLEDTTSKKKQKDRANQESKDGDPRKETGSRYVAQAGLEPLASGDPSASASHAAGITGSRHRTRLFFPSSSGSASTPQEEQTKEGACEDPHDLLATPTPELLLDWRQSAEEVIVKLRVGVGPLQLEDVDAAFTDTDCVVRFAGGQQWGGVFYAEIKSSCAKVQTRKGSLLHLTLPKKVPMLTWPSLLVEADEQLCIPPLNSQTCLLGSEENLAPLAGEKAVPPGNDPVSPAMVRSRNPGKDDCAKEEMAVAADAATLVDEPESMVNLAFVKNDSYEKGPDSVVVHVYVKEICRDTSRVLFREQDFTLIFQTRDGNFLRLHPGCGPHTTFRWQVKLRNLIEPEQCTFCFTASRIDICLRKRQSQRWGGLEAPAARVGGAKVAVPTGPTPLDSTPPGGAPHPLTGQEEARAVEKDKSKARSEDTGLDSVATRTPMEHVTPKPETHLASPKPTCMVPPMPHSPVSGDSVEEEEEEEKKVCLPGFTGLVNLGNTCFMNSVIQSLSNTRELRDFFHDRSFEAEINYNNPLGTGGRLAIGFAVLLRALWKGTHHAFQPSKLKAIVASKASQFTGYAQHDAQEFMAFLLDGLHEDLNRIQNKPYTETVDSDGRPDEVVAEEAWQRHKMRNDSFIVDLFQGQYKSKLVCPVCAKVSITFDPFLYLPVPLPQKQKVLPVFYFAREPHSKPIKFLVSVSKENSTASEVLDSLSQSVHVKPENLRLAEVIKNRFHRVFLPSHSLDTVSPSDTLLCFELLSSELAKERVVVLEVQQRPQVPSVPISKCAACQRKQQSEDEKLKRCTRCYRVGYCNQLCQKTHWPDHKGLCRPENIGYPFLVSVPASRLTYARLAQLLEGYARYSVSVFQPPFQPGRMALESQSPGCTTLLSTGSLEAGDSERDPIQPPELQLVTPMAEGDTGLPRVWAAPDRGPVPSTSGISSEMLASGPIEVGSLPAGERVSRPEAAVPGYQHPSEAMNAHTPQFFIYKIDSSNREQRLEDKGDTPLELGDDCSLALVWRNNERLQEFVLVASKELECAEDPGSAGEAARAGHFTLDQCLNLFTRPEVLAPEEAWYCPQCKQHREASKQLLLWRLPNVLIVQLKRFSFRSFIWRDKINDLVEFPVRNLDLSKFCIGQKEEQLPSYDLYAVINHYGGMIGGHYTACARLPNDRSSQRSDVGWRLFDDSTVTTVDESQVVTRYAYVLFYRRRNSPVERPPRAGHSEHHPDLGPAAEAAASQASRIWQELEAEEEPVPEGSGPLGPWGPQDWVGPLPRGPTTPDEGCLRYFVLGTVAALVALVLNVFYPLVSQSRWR
In short: (§1)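 Each value is an average log2 ratio of fragment to vehicle, tested by unpaired t-test. The underlying Spectronaut label-free quantities were global-median-normalised, and only proteins with ≥2 unique peptides were included. Triplicate HEK293T lysate samples (495 µg) were exposed to fragment at 200 µM or vehicle for 3 h, then to Biotin-Ahx-Ub-VS at 0.5 µM final for 1 h, before NeutrAvidin enrichment of labelled DUBs, LysC and trypsin digestion, and diaPASEF LC-MS/MS.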

USP22 = target: T2, USP22 (UniProt Q9UPT9)
T2 sequence (whole entry): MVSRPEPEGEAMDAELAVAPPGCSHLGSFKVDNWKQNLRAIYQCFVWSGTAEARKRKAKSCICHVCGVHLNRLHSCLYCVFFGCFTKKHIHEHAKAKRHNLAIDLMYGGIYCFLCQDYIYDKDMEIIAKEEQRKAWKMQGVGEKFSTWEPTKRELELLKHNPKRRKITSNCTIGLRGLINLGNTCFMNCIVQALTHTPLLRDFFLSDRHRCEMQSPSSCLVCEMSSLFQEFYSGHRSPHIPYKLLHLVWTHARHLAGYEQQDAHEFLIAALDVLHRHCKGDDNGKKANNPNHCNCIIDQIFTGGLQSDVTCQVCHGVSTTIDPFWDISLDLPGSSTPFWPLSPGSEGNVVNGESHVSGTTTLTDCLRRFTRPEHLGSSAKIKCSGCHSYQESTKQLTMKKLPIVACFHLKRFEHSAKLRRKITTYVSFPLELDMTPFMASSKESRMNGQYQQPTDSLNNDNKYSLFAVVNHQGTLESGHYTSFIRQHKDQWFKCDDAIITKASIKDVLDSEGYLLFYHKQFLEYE
In short: as §1

USP24 = USP24 (UniProt Q9UPU5)
In short: as §1

USP25 = target: T3, USP25 (UniProt Q9UHP3)
T3 sequence (whole entry): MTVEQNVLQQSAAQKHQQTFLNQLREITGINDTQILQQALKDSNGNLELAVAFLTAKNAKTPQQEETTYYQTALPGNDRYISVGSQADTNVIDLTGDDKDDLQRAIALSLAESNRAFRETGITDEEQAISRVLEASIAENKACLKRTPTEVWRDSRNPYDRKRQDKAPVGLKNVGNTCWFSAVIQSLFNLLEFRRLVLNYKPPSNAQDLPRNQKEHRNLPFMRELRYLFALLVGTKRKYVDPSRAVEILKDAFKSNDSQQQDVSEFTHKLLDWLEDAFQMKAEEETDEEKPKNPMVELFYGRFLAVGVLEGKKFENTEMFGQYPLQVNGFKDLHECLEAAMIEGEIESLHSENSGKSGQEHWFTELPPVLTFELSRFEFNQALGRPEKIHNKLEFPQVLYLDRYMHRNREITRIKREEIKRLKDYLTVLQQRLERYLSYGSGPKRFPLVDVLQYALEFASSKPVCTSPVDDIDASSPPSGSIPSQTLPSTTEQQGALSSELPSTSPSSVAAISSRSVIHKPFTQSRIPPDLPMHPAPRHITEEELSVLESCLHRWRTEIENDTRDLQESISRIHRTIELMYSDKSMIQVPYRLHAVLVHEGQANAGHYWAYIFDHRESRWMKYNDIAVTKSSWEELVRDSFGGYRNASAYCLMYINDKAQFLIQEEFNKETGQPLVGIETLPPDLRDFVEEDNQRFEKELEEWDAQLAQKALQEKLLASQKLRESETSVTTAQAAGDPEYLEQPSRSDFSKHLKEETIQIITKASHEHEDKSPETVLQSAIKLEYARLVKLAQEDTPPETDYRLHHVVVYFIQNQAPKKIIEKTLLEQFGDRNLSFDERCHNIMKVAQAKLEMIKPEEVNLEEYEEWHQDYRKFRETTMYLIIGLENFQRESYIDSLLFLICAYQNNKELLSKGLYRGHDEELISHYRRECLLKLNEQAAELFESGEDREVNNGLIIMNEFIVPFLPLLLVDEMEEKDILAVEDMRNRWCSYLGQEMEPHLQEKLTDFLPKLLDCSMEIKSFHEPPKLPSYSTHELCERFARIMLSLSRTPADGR
In short: as §1

USP28 = target: T4, USP28 (UniProt Q96RU2)
T4 sequence (whole entry): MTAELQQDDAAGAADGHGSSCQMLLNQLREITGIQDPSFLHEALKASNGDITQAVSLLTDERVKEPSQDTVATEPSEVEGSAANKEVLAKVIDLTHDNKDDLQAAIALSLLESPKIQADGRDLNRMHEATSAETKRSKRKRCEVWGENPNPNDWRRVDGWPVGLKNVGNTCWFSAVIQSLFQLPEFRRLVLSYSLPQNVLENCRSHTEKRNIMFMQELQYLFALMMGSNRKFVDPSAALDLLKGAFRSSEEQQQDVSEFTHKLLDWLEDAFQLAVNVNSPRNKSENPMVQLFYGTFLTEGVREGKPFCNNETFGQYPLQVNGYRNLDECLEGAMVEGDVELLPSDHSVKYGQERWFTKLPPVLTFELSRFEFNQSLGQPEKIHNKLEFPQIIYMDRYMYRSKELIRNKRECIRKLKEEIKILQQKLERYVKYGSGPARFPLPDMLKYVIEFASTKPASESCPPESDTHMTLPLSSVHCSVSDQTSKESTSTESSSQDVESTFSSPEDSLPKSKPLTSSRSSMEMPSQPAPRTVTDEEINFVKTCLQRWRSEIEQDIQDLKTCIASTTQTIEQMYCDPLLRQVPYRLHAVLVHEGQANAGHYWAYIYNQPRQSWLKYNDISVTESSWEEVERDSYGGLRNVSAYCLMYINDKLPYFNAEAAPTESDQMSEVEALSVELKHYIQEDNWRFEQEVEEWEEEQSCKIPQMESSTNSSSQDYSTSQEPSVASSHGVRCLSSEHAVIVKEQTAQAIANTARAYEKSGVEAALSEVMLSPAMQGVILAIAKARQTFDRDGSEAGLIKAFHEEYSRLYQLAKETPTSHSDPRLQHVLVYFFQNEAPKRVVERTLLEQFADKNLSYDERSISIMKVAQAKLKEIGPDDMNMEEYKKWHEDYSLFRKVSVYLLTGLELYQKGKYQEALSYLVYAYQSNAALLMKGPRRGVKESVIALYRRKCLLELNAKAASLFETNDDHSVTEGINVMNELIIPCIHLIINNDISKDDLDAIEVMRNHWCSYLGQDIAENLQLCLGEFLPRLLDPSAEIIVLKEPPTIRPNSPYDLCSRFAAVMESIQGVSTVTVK
In short: as §1

Measured: log2 ratio of Biotin-Ahx-Ub-VS probe labelling

Sequence of USP24 (Q9UPU5 whole entry): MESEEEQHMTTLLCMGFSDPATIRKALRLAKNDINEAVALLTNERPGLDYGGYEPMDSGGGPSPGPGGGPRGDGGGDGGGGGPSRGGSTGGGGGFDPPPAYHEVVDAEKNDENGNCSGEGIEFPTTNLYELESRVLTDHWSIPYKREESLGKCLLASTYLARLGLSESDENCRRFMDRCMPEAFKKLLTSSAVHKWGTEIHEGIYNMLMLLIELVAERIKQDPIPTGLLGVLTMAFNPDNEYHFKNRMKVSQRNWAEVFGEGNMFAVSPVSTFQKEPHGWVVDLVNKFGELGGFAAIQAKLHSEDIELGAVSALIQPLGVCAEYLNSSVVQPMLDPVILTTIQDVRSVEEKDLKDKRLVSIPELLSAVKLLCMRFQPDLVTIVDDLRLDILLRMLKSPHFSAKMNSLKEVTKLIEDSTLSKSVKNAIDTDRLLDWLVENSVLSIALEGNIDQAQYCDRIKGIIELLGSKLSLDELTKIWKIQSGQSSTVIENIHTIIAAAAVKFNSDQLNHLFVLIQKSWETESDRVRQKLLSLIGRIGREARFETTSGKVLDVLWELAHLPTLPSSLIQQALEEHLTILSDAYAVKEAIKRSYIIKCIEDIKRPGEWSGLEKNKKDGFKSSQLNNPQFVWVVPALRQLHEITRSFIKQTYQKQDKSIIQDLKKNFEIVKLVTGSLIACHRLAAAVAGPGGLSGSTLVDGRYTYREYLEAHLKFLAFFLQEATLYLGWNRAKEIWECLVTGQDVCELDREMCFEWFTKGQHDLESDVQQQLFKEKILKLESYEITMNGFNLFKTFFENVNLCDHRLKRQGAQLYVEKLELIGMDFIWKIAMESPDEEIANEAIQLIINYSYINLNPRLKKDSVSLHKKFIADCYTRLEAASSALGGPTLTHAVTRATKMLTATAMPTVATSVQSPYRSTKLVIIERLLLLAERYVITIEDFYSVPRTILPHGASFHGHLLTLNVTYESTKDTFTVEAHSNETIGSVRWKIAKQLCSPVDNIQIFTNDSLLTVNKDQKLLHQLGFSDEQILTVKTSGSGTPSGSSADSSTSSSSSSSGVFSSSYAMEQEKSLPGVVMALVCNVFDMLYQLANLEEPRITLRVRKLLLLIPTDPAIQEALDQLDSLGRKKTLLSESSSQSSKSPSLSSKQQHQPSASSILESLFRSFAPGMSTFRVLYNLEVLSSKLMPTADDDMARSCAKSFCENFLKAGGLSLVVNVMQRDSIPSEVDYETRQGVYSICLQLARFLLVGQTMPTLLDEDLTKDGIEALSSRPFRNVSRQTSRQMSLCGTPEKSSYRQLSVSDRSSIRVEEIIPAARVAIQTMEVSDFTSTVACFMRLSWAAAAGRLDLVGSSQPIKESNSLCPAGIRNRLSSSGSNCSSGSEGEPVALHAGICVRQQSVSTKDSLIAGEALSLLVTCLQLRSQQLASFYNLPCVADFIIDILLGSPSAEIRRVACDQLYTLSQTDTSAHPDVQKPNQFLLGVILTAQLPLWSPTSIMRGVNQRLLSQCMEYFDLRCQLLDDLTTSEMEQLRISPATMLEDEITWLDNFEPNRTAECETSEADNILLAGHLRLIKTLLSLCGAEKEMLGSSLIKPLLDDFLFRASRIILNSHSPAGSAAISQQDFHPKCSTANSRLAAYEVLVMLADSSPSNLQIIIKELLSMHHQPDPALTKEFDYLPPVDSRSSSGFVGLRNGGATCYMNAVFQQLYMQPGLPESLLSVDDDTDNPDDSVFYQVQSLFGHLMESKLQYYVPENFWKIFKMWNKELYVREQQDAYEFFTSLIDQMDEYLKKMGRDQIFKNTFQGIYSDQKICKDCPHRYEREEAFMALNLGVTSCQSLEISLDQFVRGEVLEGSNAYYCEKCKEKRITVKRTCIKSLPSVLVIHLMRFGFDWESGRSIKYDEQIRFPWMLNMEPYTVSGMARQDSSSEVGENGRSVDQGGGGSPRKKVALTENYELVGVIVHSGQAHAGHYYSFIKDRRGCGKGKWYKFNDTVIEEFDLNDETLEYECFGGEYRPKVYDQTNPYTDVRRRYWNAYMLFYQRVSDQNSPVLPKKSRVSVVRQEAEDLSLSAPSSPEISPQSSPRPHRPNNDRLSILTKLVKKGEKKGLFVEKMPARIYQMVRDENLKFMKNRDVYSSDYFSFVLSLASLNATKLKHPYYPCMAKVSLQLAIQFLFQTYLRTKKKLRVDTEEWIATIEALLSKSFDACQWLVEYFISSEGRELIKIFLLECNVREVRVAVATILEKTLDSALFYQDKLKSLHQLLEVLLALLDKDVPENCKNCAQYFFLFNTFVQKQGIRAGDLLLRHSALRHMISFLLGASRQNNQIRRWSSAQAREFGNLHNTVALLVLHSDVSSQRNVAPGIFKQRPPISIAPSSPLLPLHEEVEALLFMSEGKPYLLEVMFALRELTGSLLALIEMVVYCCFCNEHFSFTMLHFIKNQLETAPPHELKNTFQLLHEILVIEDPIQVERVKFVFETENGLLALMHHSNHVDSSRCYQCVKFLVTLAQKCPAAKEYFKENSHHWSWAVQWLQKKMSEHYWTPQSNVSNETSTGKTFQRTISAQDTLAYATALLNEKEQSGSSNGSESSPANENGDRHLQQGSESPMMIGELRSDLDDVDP

COCC1C=CCCN1C(=O)CCl (stereo not given)
inactive: USP19 -0.24 | USP22 -0.0428 | USP24 -0.137 | USP25 -0.32 | USP28 -0.342
